This passage reports binding signal results from PMC7862700, “An all-to-all approach to the identification of sequence-specific readers for epigenetic DNA modifications on cytosine”.

Assay in all cases: DAPPL (digital affinity profiling via proximity ligation, sequencing); 10 mM Tris-HCl pH 7.5, 50 mM NaCl, 1 mM DTT, 4% glycerol, room temperature, 30 min; GST-TFs on glutathione beads, 16-mer random dsDNA library, 0.1% formaldehyde crosslink after washing; high values mean tight binding
The target of one assay is T1, FEV (Homo sapiens, UniProt Q99581 1-238).
T1 sequence: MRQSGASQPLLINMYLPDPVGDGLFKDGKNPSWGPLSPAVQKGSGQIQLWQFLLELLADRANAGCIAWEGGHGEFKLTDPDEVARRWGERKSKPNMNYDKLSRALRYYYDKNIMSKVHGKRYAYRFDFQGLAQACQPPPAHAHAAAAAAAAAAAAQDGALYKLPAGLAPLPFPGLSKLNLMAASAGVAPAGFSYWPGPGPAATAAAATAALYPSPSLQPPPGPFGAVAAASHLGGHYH
The settings on record: protein: recombinant; tags: N-terminal GST; dsDNA, one strand shown. A digest of the protocol: (§1)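 Yeast served to express human transcription factors as GST fusions, which were then captured on glutathione beads and labelled with DNA barcodes. Pooled with a tag-only sample, they were incubated with 200 nmole of a 16-mer random double-stranded DNA library for 30 min at room temperature in Tris/NaCl/DTT/glycerol buffer, washed, crosslinked with 0.1% formaldehyde, ligated by proximity, amplified by PCR and sequenced. Dividing each hexamer's read frequency for a factor by its frequency for the tag-only sample gives the binding signal.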

A further assay addresses ETV5 (Homo sapiens, UniProt P41161 1-510). The note with it: protein: recombinant; tags: N-terminal GST; dsDNA, one strand shown. In a few lines: as §1
The target of a further assay is HSF1 (Homo sapiens, UniProt Q00613 1-529). The settings on record: protein: recombinant; tags: N-terminal GST; chain copies: 3; dsDNA, one strand shown. A digest of the protocol: as §1
Chain of HSF1 (Q00613 whole entry): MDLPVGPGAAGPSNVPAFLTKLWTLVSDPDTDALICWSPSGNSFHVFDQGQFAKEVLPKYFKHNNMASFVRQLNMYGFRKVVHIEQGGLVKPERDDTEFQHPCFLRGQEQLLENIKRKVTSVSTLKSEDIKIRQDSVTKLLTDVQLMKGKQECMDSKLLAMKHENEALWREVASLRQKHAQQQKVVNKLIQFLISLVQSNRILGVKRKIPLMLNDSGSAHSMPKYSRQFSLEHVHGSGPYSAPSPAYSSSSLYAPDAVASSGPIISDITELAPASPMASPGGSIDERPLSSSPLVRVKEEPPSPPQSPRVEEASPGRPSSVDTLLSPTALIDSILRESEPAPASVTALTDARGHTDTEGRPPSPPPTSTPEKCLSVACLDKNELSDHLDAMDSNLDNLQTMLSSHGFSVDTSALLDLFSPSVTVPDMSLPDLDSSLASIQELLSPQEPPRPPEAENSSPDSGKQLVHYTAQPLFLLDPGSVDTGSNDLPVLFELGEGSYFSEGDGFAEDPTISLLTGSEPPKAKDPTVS
The target in a further assay is T2, SPIC (Homo sapiens, UniProt Q8N5J4 1-248).
T2 sequence: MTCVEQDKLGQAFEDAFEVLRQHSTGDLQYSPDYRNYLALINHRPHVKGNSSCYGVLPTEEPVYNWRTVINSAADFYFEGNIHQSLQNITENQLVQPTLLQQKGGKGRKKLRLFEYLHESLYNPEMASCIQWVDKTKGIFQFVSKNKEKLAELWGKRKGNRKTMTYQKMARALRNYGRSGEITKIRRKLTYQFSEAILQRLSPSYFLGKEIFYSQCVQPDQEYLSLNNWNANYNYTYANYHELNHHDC
The settings on record: protein: recombinant; tags: N-terminal GST; dsDNA, one strand shown. In a few lines:
as §1

A further assay concerns the target ELF4 (Homo sapiens, UniProt Q99607 1-663). The note with it: protein: recombinant; tags: N-terminal GST; dsDNA, one strand shown. A digest of the protocol: as §1
For a further assay, the target named is T3, ELK4 (Homo sapiens, UniProt P28324-2 1-405).
T3 sequence: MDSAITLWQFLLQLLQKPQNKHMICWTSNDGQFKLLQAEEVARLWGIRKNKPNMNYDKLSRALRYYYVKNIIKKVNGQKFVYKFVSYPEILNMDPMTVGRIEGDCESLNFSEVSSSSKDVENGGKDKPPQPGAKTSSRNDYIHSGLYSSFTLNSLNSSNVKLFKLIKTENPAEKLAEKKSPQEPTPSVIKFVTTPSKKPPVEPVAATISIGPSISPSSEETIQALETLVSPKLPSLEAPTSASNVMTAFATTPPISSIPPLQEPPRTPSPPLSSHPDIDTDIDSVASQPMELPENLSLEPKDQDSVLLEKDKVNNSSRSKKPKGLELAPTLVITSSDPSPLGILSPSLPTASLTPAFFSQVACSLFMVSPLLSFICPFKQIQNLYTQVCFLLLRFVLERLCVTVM
The settings on record: protein: recombinant; tags: N-terminal GST; dsDNA, one strand shown. A digest of the protocol:
as §1

In another assay the target is T4, ETV2 (Homo sapiens, UniProt O00321 1-342).
T4 sequence: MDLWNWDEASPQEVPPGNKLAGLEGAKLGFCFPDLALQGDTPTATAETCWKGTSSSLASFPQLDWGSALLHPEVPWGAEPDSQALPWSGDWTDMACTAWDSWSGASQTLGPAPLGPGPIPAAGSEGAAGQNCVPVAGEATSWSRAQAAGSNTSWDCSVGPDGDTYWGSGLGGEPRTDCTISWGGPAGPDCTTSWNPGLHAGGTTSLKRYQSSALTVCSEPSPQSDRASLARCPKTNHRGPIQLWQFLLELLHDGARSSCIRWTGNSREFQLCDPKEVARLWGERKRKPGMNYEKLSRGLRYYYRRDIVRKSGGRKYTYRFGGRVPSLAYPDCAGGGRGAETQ
The note with it: protein: recombinant; tags: N-terminal GST; dsDNA, one strand shown. In a few lines: as §1

In the next assay the target is T5, ELF3 (Homo sapiens, UniProt P78545 1-371).
T5 sequence: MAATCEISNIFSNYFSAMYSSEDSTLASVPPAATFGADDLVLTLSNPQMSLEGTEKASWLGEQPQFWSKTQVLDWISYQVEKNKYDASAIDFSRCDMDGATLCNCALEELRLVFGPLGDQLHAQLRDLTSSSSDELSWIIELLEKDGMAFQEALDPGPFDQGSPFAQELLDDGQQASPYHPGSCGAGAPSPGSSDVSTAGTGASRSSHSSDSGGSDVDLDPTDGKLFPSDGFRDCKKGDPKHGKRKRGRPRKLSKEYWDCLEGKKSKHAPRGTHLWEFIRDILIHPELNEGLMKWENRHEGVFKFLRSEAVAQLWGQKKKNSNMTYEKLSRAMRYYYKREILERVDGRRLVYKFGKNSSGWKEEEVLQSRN
The settings on record: protein: recombinant; tags: N-terminal GST; dsDNA, one strand shown. In a few lines:
as §1

Another assay deals with CRX (Homo sapiens, UniProt O43186 1-299). The note with it: protein: recombinant; tags: N-terminal GST; dsDNA, one strand shown. A digest of the protocol: as §1
Chain of CRX (O43186 whole entry): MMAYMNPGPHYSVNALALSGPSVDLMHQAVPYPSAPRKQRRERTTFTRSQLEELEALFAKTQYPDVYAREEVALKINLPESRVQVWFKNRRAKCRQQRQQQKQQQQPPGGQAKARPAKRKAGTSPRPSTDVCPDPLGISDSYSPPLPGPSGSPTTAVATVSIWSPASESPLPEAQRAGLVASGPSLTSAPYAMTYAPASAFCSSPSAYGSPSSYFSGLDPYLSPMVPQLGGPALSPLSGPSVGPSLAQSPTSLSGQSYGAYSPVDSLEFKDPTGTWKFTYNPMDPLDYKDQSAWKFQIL
Another assay addresses ETV1 (Homo sapiens, UniProt P50549 1-477). The settings on record: protein: recombinant; tags: N-terminal GST; dsDNA, one strand shown. A digest of the protocol: as §1
The target in a further assay is T6, ERF (Homo sapiens, UniProt P50548 1-548).
T6 sequence: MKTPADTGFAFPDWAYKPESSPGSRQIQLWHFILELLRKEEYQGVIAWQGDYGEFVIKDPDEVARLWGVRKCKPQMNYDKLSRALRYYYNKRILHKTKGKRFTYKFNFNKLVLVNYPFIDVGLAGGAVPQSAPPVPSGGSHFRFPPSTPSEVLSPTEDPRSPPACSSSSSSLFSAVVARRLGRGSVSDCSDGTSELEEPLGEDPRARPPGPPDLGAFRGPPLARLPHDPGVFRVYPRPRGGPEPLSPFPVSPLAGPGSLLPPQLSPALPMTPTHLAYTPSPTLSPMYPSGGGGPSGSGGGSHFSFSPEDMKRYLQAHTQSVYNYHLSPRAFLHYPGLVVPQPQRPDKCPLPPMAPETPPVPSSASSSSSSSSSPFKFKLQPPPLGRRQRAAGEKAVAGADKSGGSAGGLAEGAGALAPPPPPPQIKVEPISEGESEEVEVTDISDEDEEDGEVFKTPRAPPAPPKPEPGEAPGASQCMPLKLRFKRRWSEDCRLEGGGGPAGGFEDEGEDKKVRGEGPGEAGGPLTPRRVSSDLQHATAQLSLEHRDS
The settings on record: protein: recombinant; tags: N-terminal GST; dsDNA, one strand shown. In a few lines:
as §1

The target of another assay is T7, ETV3L (Homo sapiens, UniProt Q6ZN32 1-361).
T7 sequence: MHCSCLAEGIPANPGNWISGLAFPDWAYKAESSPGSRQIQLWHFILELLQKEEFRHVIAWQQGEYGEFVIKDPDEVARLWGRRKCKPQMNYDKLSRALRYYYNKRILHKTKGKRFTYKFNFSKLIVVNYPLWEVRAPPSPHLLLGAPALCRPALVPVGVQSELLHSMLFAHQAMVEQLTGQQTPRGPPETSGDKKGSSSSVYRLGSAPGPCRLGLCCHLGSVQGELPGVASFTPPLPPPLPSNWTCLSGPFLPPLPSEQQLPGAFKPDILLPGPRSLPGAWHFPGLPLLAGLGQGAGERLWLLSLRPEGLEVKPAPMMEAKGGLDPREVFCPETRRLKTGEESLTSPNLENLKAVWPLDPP
The settings on record: protein: recombinant; tags: N-terminal GST; dsDNA, one strand shown. In a few lines: as §1

Another assay addresses T8, ETS2 (Homo sapiens, UniProt P15036 1-469).
T8 sequence: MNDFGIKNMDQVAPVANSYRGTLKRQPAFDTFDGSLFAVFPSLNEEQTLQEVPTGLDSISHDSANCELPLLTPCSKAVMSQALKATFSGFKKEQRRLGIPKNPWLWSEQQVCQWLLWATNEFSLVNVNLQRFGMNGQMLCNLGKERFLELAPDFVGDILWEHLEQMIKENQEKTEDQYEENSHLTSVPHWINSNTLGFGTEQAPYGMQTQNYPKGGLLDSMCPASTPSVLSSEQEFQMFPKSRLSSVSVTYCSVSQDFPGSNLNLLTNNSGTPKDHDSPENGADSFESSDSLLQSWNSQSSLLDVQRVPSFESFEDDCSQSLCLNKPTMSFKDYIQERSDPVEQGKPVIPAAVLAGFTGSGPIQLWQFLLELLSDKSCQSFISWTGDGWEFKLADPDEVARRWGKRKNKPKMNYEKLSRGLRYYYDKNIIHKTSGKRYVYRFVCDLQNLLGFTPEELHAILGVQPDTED
The settings on record: protein: recombinant; tags: N-terminal GST; dsDNA, one strand shown. A digest of the protocol:
as §1

The next assay deals with T9, SPDEF (Homo sapiens, UniProt O95238 1-335).
T9 sequence: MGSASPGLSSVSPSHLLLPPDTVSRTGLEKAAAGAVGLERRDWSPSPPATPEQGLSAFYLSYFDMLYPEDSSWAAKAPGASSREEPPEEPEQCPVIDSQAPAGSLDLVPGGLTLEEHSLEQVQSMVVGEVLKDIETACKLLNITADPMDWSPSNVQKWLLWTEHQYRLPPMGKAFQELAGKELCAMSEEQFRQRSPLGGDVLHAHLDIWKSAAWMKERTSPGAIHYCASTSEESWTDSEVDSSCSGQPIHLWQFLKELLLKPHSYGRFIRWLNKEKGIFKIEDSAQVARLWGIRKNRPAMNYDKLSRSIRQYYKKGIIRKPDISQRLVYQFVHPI
The note with it: protein: recombinant; tags: N-terminal GST; dsDNA, one strand shown. A digest of the protocol:
as §1

For the next assay, the target named is T10, ETV7 (Homo sapiens, UniProt Q9Y603 1-341).
T10 sequence: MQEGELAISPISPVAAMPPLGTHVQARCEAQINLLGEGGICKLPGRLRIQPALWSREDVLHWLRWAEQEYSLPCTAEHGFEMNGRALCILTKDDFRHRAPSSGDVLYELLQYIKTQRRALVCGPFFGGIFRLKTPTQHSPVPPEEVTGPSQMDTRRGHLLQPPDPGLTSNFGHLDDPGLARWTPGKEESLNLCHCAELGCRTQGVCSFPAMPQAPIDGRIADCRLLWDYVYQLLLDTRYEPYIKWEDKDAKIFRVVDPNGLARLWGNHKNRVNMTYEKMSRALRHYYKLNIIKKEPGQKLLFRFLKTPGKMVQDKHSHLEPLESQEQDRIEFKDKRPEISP
The note with it: protein: recombinant; tags: N-terminal GST; dsDNA, one strand shown. A digest of the protocol: as §1

For a further assay, the target named is T11, ELF5 (Homo sapiens, UniProt Q9UKW6-2 1-255).
T11 sequence: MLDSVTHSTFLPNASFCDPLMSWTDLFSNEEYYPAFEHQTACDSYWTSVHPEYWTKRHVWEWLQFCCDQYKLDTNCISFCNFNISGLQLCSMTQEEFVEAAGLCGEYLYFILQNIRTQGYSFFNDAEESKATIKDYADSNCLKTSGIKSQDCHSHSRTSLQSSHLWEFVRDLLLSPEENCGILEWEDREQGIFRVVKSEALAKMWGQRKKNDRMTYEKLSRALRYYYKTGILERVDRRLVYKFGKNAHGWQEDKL
The settings on record: protein: recombinant; tags: N-terminal GST; dsDNA, one strand shown. In a few lines: as §1

For another assay, the target named is T12, ETV3 (Homo sapiens, UniProt P41162-2 1-143).
T12 sequence: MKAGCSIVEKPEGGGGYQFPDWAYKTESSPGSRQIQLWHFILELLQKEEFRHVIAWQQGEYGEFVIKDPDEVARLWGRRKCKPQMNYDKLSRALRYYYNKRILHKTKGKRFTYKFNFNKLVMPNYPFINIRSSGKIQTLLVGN
The settings on record: protein: recombinant; tags: N-terminal GST; dsDNA, one strand shown. A digest of the protocol:
as §1

Another assay deals with ETV6 (Homo sapiens, UniProt P41212 1-452). The note with it: protein: recombinant; tags: N-terminal GST; dsDNA, one strand shown. In a few lines: as §1
Chain of ETV6 (P41212 whole entry): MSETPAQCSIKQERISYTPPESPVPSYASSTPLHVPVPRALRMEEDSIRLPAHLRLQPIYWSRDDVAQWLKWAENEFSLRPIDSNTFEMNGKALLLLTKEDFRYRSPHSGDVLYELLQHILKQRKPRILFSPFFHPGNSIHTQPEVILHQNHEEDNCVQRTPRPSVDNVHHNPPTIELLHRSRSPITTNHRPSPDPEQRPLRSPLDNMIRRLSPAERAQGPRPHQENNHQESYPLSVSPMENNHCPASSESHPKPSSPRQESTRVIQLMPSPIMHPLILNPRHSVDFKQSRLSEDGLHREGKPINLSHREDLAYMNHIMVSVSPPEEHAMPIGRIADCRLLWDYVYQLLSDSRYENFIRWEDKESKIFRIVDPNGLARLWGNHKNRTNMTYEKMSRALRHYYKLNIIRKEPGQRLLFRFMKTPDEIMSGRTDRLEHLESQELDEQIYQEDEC

Chain of ETV1 (P50549 whole entry): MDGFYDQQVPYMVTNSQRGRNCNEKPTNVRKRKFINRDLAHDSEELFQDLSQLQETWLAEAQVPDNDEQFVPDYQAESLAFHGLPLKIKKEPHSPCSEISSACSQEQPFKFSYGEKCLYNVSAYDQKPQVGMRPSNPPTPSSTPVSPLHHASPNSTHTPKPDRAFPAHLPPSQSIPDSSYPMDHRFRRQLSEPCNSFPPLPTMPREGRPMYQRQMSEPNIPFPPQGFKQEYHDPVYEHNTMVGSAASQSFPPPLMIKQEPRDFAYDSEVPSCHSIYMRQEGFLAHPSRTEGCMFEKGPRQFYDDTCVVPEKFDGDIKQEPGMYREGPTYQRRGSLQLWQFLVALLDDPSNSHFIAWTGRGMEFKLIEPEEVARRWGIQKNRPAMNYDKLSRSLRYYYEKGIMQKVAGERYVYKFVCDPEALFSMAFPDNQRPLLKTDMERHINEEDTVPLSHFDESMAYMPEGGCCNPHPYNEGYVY
Chain of ELF4 (Q99607 whole entry): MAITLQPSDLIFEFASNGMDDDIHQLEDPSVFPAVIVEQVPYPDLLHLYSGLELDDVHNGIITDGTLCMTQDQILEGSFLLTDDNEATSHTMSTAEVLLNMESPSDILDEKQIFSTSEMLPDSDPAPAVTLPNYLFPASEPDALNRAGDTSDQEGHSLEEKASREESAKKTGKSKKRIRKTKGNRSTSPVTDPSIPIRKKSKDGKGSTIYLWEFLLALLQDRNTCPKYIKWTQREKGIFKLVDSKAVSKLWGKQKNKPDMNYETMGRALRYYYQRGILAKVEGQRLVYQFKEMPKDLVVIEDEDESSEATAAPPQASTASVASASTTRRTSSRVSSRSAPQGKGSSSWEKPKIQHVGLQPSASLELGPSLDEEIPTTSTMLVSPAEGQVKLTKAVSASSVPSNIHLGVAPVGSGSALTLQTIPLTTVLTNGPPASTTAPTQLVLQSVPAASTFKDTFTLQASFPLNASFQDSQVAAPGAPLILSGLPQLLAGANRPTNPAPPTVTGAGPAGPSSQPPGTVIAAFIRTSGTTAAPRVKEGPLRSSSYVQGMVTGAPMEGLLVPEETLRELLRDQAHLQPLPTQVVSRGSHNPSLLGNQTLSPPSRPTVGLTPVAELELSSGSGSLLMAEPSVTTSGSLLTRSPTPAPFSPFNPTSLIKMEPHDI
Chain of ETV5 (P41161 whole entry): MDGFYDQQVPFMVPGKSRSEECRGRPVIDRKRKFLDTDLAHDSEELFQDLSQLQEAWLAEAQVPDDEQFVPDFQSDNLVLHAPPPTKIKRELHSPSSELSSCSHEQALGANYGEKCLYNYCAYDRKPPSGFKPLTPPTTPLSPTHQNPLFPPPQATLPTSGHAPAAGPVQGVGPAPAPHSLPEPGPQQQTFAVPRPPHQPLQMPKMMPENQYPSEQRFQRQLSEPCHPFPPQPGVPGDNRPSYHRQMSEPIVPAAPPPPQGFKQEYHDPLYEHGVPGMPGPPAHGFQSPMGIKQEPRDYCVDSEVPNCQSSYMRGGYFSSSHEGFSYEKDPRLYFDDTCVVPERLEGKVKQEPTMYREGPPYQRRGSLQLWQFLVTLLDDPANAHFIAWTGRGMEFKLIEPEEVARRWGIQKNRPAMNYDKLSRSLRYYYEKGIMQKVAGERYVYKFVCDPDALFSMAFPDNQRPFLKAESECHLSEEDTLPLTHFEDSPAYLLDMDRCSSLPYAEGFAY

Turning to ATCTTA, the binding signal with FEV was 1.1 fold enrichment (6-mer frequency, TF over GST control); in the assay with ETV5 it was 1.1 fold enrichment (6-mer frequency, TF over GST control); with HSF1, 1.47 fold enrichment (6-mer frequency, TF over GST control); in the assay with SPIC it was 1.05 fold enrichment (6-mer frequency, TF over GST control); in the assay with ELF4 it was 1.1 fold enrichment (6-mer frequency, TF over GST control); in the assay with ELK4, 1.18 fold enrichment (6-mer frequency, TF over GST control). The binding signal with ETV2 was 1.12 fold enrichment (6-mer frequency, TF over GST control); with ELF3 it was 1.12 fold enrichment (6-mer frequency, TF over GST control); with CRX, 2.11 fold enrichment (6-mer frequency, TF over GST control); in the assay with ETV1, 1.12 fold enrichment (6-mer frequency, TF over GST control); in the assay with ERF, 1.1 fold enrichment (6-mer frequency, TF over GST control); with ETV3L, 1.1 fold enrichment (6-mer frequency, TF over GST control). For the same sequence, the binding signal with ETS2 was 1.12 fold enrichment (6-mer frequency, TF over GST control); in the assay with SPDEF, 1.12 fold enrichment (6-mer frequency, TF over GST control); with ETV7 it was 1.18 fold enrichment (6-mer frequency, TF over GST control); in the assay with ELF5, 1.11 fold enrichment (6-mer frequency, TF over GST control); with ETV3, 1.04 fold enrichment (6-mer frequency, TF over GST control); in the assay with ETV6 it was 1.14 fold enrichment (6-mer frequency, TF over GST control).
